Drawing on PubChem BioAssay (Tox21), this text covers Potency and outcome for eight molecules.

Where “and” joins values, the source holds several entries; their conditions need not be identical. Identical values can stand only once. Records with an inconclusive call do not appear. Calls of active or inactive are those of the source. Unless noted, calls come from the whole dose curve; as a rule, active = well fitted curve in the direction sought with a large enough effect in the repeat runs; inconclusive = weak or mixed curves; inactive = no such curve, though single readings can be large; an effect the other way counts as inactive or inconclusive.

The nature of test [1]: qHTS assay to identify small molecule HDAC inhibitors (AID 1259364). Note: potency is the fitted concentration of half-maximal effect.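 Note: wild-type HCT-116 cells with endogenous class I/II HDAC activity; nearly all actives have a fitted effect of over 45% in size.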 In a few lines: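 HCT-116 wt cells, 1,500/well, overnight attach. Compounds (DMSO) 2 h, 37 °C. HDAC-Glo I/II, 30 min RT. Luminescence.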
Test [2] can be described thus: qHTS assay to identify small molecule HDAC inhibitors - cell viability counter screen (AID 1259365). Note: series mostly up to about 92 µM; nearly all actives have a fitted effect of over 50% in size. The essentials: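 HCT-116 wild-type, overnight attachment; 2hr drug exposure, 37C; CellTiter-Glo luminescent ATP readout after 30min RT.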
The nature of test [3]: qHTS assay to identify small molecule agonists of the sonic hedgehog signaling (Shh) pathway - cell viability counter screen (AID 1259366). Note: nearly all actives have a fitted effect of over 50% in size. Note: potency is the fitted concentration of half-maximal effect. In a few lines:
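Compounds in DMSO were pin-transferred onto 3T3 Gli1-Luc cells that had settled 4hr; plates then stood 24hr at 37C and 5% CO2. One hour before the end, CellTiter-Fluor was added and fluorescence recorded.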

Test [4] is described as follows: qHTS assay to identify small molecule antagonists of the sonic hedgehog signaling (Shh) pathway - cell viability counter screen (AID 1259367). Note: nearly all actives have a fitted effect of over 55% in size. Note: potency is the fitted concentration of half-maximal effect. The essentials: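 Cytotoxicity was assessed in parallel with Shh reporter activity by measuring live-cell protease fluorescence (CellTiter-Fluor) in NIH/3T3 cells stably carrying Gli1-Luc, treated with compound under conditioned medium stimulation for 23 hr plus 1 hr reagent incubation.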

Test [5] can be described thus: qHTS assay to identify small molecule agonists of the sonic hedgehog signaling (Shh) pathway (AID 1259368; calls by dose curve;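 note: NIH/3T3-derived 3T3Gli1-Luc cells carrying a stable Gli1-driven firefly luciferase reporter; series mostly up to about 92 µM; nearly all actives have a fitted effect of over 15% in size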). In a few lines: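 Following a 24 hr incubation with DMSO-dissolved compounds at 37 C, 5% CO2, Gli1-Luc NIH/3T3-derived cells received luciferase reagent for 30 min at room temperature prior to luminescence measurement.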
A short description of test [6]: qHTS assay to identify small molecule antagonists of the sonic hedgehog signaling (Shh) pathway (AID 1259369; calls by dose curve; note: nearly all actives have a fitted effect of over 45% in size; note: potency is the fitted concentration of half-maximal effect). In a few lines: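 Read-out is luminescence from a firefly luciferase gene controlled by the Gli1 response element, in 3T3Gli1-Luc cells pre-incubated 4hr then exposed to compounds and conditioned medium for 24hr.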
Test [7] has as its target Estrogen receptor beta (Homo sapiens) (UniProt Q92731). The test can be described thus: qHTS assay to identify small molecule agonists of the estrogen receptor beta (ER-beta) signaling pathway (AID 1259377; active = well fitted activation curve with a large enough effect in the signal ratio in the repeat runs, not every such curve was filed as active; the % refers to the signal ratio). The essentials: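 qHTS in ER-beta-UAS-bla HEK293T cells: 6 hr settling, then 16 hr compound at 37C, then LiveBLAzer substrate 2 h at RT before fluorescence reading.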

Test [8] has the same target. The test can be described thus: qHTS assay to identify small molecule antagonists of the estrogen receptor beta (ER-beta) signaling pathway (AID 1259378; active = well fitted inhibition curve with a large enough effect in the signal ratio in the repeat runs, not every such curve was filed as active; the % refers to the signal ratio; note: potency is the fitted concentration of half-maximal effect). The essentials:
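ER-beta-UAS-bla HEK293T (GripTite) cells in 2% charcoal-stripped FBS medium were preincubated 6 hr at 37C, dosed with compound, then stimulated with 1 nM E2 (final) for 16 hr; beta-lactamase reporter read by B/G FRET fluorescence after 2 hr substrate loading.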

The nature of test [9]: qHTS assay to identify small molecule agonists of the androgen receptor (AR) signaling pathway in the presence of an antagonist - cell viability counter screen (AID 1259379).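 Note: MDA-kb2 human breast cancer cells carrying an MMTV luciferase reporter; series mostly up to about 92 µM; nearly all actives have a fitted effect of over 25% in size.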 The essentials: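 Each compound was tested at 15 concentrations on MDA-kb2 cells in the presence of 3.0uM nilutamide. Viability was measured by CellTiter-Fluor fluorescence after a 16 hr incubation at 37C in a CO2-free atmosphere.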

Test [10] in a line: qHTS assay to identify small molecule antagonists of the estrogen receptor beta (ER-beta) signaling pathway - cell viability counter screen (AID 1259382). Note: series mostly up to about 92 µM; nearly all actives have a fitted effect of over 55% in size. The essentials: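 CellTiter-Glo ATP luminescence measured after the LiveBLAzer read in the same wells; ER-beta-UAS-bla HEK293T cells, 16 hr compound treatment with 1nM 17-beta-estradiol agonist at 37C, 5% CO2.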
The target in test [11] is Thyrotropin receptor (Homo sapiens) (UniProt P16473). The test is described as follows: qHTS assay to identify small molecule antagonists of the thyroid stimulating hormone receptor (TSHR) signaling pathway (AID 1259385; calls by dose curve; note: nearly all actives have a fitted effect of over 20% in size). In a few lines:
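TSHR-HEK293 cells were plated and held 18 h at 37C/5% CO2, then given compound plus Ro20-1724 and stimulated with TSH at 1.5 ng/mL final. After 30 min at room temperature, cAMP was detected with cAMP-d2/anti-cAMP-cryptate (1 h) by fluorescence.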

Test [12] can be described thus: qHTS assay to identify small molecule agonists of the estrogen receptor alpha (ER-alpha) signaling pathway in the presence of an antagonist - cell viability counter screen (AID 1259386).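 Note: series mostly up to about 92 µM; cells exposed to compounds for 22 h at 37 °C before the viability read; nearly all actives have a fitted effect of over 30% in size.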 In a few lines:
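Using estrogen-depleted VM7Luc4E2 cells, the 15-concentration compound series was applied together with 10.0nM ICI-182,780 and incubated 22hr at 37C/5% CO2. Cell viability was then scored by CellTiter-Fluor.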

Test [13] addresses Progesterone receptor (Homo sapiens) (UniProt P06401). The test can be described thus: qHTS assay to identify small molecule agonists of the progesterone receptor (PR) signaling pathway (AID 1346784; calls by dose curve; note: nearly all actives have a fitted effect of over 30% in size). The essentials:
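Fluorescence from LiveBLAzer B/G FRET substrate cleavage (2 hr, RT) reported PR activation in PR-UAS-bla HEK 293T cells treated 16 hr at 37C/5% CO2 with compounds; medium contained 2% charcoal-stripped FBS.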

The target is the same in test [14]. The test can be described thus: qHTS assay to identify small molecule antagonists of the progesterone receptor (PR) signaling pathway (AID 1346795; active = well fitted inhibition curve with a large enough effect in the signal ratio in the repeat runs, not every such curve was filed as active; the % refers to the signal ratio; note: potency is the fitted concentration of half-maximal effect). In a few lines:
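Fluorescence intensity measured 2 hr after adding beta-lactamase FRET substrate to PR-UAS-bla HEK293T cells that had been co-treated 16 hr with compound and 1 nM R5020 (final concentration) in 2% charcoal-stripped FBS.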

The nature of test [15]: qHTS assay to identify small molecule antagonists of the progesterone receptor (PR) signaling pathway - cell viability counter screen (AID 1346798). Note: series mostly up to about 92 µM; nearly all actives have a fitted effect of over 50% in size. In a few lines: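 CellTiter-Glo luminescence; PR-UAS-bla HEK293T, 3,000 cells/well; compound + R5020, 16 hr, 37C/5% CO2; 30 min RT before read.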
Test [16] can be described thus: qHTS assay to identify small molecule agonists or antagonists of the thyroid stimulating hormone receptor (TSHR) signaling pathway - wild type cell line counter screen (AID 1259384; calls by dose curve). In a few lines:
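Wild-type HEK293 cells were plated 18 h at 37 C/5% CO2, pin-dosed with compound plus Ro20-1724 medium, held 30 min at room temperature, then given cAMP-d2 and anti-cAMP-cryptate; fluorescence was read after 1 h. Fifteen concentrations, triplicate.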

Test [17] in a line: qHTS assay to identify small molecule agonists of the estrogen receptor beta (ER-beta) signaling pathway - cell viability counter screen (AID 1259380). Note: nearly all actives have a fitted effect of over 30% in size. The essentials:
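Compounds dissolved in DMSO were pin-transferred onto ER-beta-UAS-bla HEK293T cells that had settled 6 hr, and exposure ran 16 hr at 37C. Following the reporter read, CellTiter-Glo luminescence after 30 min at room temperature indicated cytotoxicity.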

Sequence of Progesterone receptor (Homo sapiens) (P06401 whole entry, looked up): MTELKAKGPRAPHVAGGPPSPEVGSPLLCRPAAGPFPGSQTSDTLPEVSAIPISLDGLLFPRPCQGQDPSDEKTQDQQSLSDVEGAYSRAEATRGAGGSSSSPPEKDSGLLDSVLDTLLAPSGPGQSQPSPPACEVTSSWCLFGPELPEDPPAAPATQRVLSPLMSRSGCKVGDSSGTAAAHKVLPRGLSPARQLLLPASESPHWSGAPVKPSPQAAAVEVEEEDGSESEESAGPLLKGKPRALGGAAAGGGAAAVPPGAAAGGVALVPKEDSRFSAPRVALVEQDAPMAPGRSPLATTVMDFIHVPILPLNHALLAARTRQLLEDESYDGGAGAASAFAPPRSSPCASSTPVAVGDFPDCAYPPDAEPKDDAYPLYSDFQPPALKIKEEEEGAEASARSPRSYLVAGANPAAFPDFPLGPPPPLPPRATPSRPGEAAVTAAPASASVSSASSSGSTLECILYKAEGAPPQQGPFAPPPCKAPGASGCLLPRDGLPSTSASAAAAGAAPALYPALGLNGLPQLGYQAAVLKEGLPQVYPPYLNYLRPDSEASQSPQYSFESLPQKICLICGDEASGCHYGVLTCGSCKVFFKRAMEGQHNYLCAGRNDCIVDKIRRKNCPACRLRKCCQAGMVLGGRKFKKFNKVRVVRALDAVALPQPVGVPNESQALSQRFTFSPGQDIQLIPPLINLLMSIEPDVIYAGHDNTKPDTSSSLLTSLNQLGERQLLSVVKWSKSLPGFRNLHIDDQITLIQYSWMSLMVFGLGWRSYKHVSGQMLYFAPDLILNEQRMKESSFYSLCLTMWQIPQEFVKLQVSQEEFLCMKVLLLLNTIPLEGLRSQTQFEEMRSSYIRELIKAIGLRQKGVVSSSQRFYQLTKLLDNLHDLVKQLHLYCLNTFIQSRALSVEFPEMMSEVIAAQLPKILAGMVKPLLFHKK
Sequence of Estrogen receptor beta (Homo sapiens) (Q92731 whole entry, looked up): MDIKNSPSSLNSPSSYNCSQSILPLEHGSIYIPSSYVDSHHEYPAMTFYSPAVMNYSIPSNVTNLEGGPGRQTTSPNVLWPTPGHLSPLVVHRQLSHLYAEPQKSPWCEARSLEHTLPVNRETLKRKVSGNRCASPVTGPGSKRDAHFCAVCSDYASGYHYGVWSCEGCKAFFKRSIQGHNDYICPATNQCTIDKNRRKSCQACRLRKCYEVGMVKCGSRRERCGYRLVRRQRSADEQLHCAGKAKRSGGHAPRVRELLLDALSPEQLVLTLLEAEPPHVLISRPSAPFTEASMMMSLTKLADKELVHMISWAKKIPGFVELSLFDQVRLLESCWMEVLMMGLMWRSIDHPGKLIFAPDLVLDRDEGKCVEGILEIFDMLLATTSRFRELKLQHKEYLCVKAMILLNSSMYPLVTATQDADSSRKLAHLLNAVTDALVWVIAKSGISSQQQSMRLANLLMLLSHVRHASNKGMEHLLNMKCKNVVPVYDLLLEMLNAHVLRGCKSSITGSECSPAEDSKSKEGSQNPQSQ
Sequence of Thyrotropin receptor (Homo sapiens) (P16473 whole entry, looked up): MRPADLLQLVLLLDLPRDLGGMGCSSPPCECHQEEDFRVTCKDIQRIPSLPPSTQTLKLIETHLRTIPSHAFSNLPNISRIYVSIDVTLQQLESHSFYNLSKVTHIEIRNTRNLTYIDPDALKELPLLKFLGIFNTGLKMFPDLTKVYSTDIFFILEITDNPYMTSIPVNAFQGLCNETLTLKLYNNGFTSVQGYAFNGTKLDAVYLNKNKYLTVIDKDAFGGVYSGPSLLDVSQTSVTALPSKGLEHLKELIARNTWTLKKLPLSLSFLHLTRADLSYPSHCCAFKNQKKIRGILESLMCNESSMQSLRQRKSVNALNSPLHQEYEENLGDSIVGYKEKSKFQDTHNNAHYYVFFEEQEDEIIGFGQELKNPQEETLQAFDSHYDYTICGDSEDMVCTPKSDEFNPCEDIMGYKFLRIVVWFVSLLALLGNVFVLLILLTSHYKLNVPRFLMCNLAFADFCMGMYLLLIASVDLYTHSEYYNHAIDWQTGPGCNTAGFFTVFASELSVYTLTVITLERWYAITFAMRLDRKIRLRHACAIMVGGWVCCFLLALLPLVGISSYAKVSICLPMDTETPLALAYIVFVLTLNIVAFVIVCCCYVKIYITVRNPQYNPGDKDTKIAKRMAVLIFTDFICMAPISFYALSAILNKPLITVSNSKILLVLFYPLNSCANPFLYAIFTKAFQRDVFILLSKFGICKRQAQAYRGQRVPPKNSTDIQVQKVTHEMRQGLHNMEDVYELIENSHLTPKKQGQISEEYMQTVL

Take `C=C(C)C(=O)Nc1ccc(Cl)c(Cl)c1`: the Potency entry in test [1], in test [3], in test [4], in [7], in [8] and in test [9] was “inactive” in each case. For the same molecule, the Potency entry in test [10], in test [11], in [12], in [13] and in [15] was “inactive” throughout. The call in test [2] and in test [5] was inactive. Moreover, the Potency in test [6] is 17.4 µM (active) and 43.1 µM (active); in [14], 24.6 µM (active) and 48.4 µM (active).
For `CN(C)CCOCCN(C)C`, the Potency entry in test [1], in [3], in test [4], in test [6], in test [7] and in [8] was “inactive” in each case. The Potency result in test [9], in test [10], in test [11], in test [12], in test [13] and in [14] was “inactive” in each case. The Potency entry in [15] was “inactive”. For the same molecule, the molecule was classed as inactive in test [2], in test [5] and in [16].
For the molecule `Cc1ccc2oc(=O)ccc2c1`, the Potency entry in test [1], in test [3], in test [4], in [6], in test [7] and in test [8] was “inactive” in each case. Also, the Potency entry in [9], in [10], in test [11], in [12], in [13] and in test [14] was “inactive” each time. In test [15], the Potency result was “inactive”. In addition, the molecule was called inactive in [2], in test [5] and in test [16].
Consider `c1ccc(OCCOc2ccccc2)cc1`, for which the Potency in [1] was 27.3 µM (active). Moreover, the result in test [2], in test [5] and in test [16] was inactive. For the same molecule, the Potency entry in [3], in [4], in test [6], in [7], in [8] and in test [9] was “inactive” in each case. Further, the Potency result in test [17], in test [10], in test [11], in test [12], in test [13] and in test [14] was “inactive” in each case. For the same molecule, the Potency entry in [15] is “inactive”.
Regarding `O=P(OC(CCl)CCl)(OC(CCl)CCl)OC(CCl)CCl`, the Potency entry in test [1], in test [7], in [9], in [17], in [10] and in test [11] was “inactive” in each case. In addition, the Potency entry in test [12], in [13] and in test [15] was “inactive” throughout. Besides, the molecule was called inactive in [2] and in test [5]. The Potency in [3] is 30.5 µM (active); in [4], 30.5 µM (active); in test [8] it was 54.5 µM (active); in [14], 6.82 µM (active) and 7.7 µM (active).
With `CC1CCC2CC1C2(C)C` (centres undefined), the Potency entry in test [1], in [3], in [4], in [6], in [7] and in [8] was “inactive” in each case. The Potency result in [9], in test [10], in test [11], in [12], in [13] and in test [14] was “inactive” each time. The Potency entry in [15] was “inactive”. The molecule was classed as inactive in test [2], in test [5] and in test [16].
For `Cc1ccc(S(N)(=O)=O)cc1`, the Potency result in test [1], in test [3], in test [4], in [6], in [9] and in test [10] was “inactive” each time. Further, the Potency result in test [11], in test [12], in [13], in test [14] and in [15] was “inactive” throughout. Also, the molecule was called inactive in test [2], in test [5] and in test [16].
For `CCCCCCCCCCCCCCO`, the Potency result in test [1], in [3], in [4], in test [6], in test [7] and in [8] was “inactive” each time. Also, the Potency result in [9], in test [10], in test [11], in test [12], in test [13] and in test [14] was “inactive” in each case. In [15], the Potency entry was “inactive”. For the same molecule, the molecule was classed as inactive in test [2] and in test [5].
